The source of these data is PubChem BioAssay.

Experiment [1] in a line: compounds binding Alexa647 anti-His antibody – biochemical, small-molecule microarray, 635 nm fluorescence, artefact control for SMM control protein annotation, primary screen (AID 1128).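 Also: score merges feature fluorescence with signal-to-noise for each printed compound spot.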 The settings on record: higher = more signal.
Experiment [2] has as its system Human papillomavirus type 1a E7 protein (residues 1-88). The experiment is described as follows: HPV1a E7 small-molecule binders, primary screen, biochemical, small-molecule microarray, residues 1-88, 635 nm (AID 1129). To be noted: small-molecule microarray binding, fluorescence 635 nm; higher = more signal.
The target of experiment [3] is Focal adhesion kinase 1 (Homo sapiens) (UniProt Q05397). As to the kind of experiment: PTK2 protein binding on printed compound slides – biochemical, small-molecule microarray, 635/667 nm fluorescence, BSA, DTT, primary screen (AID 1130).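 Also: composite of spot emission at 667 nm and signal to noise over triplicate slides.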 To be noted: 635 nm fluorescence, higher = more signal.
The test system of experiment [4] is Fibrinogen (Alexa647-labelled). The experiment is described as follows: Alexa647-fibrinogen binding to printed small molecules – biochemical, small-molecule microarray, 635/667 nm fluorescence, artefact control for SMM control-protein annotation, profiling panel (AID 1131).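 Also: z-score merges 667 nm fluorescence with per-spot signal-to-noise over triplicate slides.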 To be noted: fibrinogen-A647 binding fluorescence, higher = more signal.
In experiment [5] the target is Follistatin (Homo sapiens) (UniProt P19883). The experiment is described as follows: FST protein binding to printed compounds – biochemical, small-molecule microarray, 635/667 nm fluorescence, primary screen (AID 1132). To be noted: 635 nm fluorescence, higher = more signal.
The target in experiment [6] is Fibroblast growth factor 2 (Homo sapiens) (UniProt P09038). As to the kind of experiment: basic fibroblast growth factor binding to printed compounds – biochemical, small-molecule microarray, 635/667 nm fluorescence, primary screen (AID 1133). To be noted: FGF2, fluorescence 635/667, higher = more signal.
Experiment [7] can be described thus: JC-1 mitochondrial potential readout, lung cancer cells – cell-based, A549, JC-1 fluorescence, basal, 24 h, 100 nL, profiling panel (AID 1138).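 Also: A549 lung adenocarcinoma cells under basal conditions with no added stimulus; test concentration not given here.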 The settings on record: higher = more signal.
In the next experiment the test system is Lefty1. The experiment is described as follows: Lefty1 protein binding to printed compounds – biochemical, small-molecule microarray, 635/667 nm fluorescence, primary screen (AID 1139). To be noted: fluorescence 635/667, higher = more signal.
The subject of experiment [8] is wheat germ agglutinin (Triticum aestivum), Alexa647-labelled. The experiment is described as follows: Alexa647-WGA lectin binding to printed small molecules – biochemical, small-molecule microarray, 635/667 nm fluorescence, artefact control for SMM control-protein annotation, profiling panel (AID 1140).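 Also: score merges 667 nm feature emission with signal to noise over triplicate slides.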 To be noted: WGA-A647 binding, 635 nm fluorescence, higher = more signal.

Experiment [9] deals with Luciferin 4-monooxygenase (Photinus pyralis) (UniProt P08659). The experiment is described as follows: inhibition of purified Photinus pyralis luciferase – biochemical, luminescence, purified enzyme, 2006 set, primary screen (AID 1141).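 Also: cell-free assay with purified firefly luciferase at 100 ng per well in PBS; test concentration not given here.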 To be noted: purified firefly luciferase, SteadyGlo luminescence, 30 min; higher = more signal, called active from +8 up or from −8 down.
The subject of experiment [10] is Wnt5a (protein binding on small-molecule microarray). As to the kind of experiment: small molecules binding Wnt5a protein – biophysical, small-molecule microarray, 635/667 nm fluorescence, primary screen (AID 1142).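 Also: fluorescence read at 667 nm with signal to noise per printed feature.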 To be noted: 635 nm fluorescence, higher = more signal.
The nature of experiment [11]: ATP-based viability of Huh7 replicon cells – cell-based, CellTiter-Glo luminescence, basal, 48 h, cytotoxicity control for HCV replication inhibitor project, primary screen (AID 1143).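 Also: Huh7 hepatoma cells carrying a hepatitis C replication reporter with no stimulus; test concentration not given here.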 The settings on record: higher = more signal, called active from +8 up or from −8 down. For orientation: Replicon systems follow genome replication, usually without infectious particles.

Experiment [12] is described as follows: Pseudomonas biofilm growth suppression – PAO1 strain, BacTiter-Glo luminescence, LB-PBS, primary screen (AID 1144). To be noted: P. aeruginosa PAO1 biofilm, 12 h, higher = more signal.
The nature of experiment [13]: basal CRE-LacZ reporter activity in PC12 – cell-based, unstimulated, primary screen (AID 1145). To be noted: no forskolin, luminescence, 4.5 h, higher = more signal, called active from +8 up or from −8 down.
A short description of experiment [14]: forskolin-driven CRE-LacZ activity in PC12 – cell-based, CRE-LacZ reporter, forskolin-stimulated, primary screen (AID 1146).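 Also: PC12 cells with 6xCRE LacZ reporter stimulated by forskolin 10 µM; beta-galactosidase reporter signal reflecting CREB driven transcription.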 The settings on record: luminescence, 4.5 h, higher = more signal, called active from +8 up or from −8 down.
In experiment [15] the target is Streptavidin (Streptomyces avidinii) (UniProt P22629). As to the kind of experiment: compounds binding control protein streptavidin – biophysical, small-molecule microarray, 635/667 nm fluorescence, artefact control for SMM compound annotation, primary screen (AID 1147).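 Also: signal reflects streptavidin binding to arrayed compounds as a control protein.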 The settings on record: higher = more signal.
A short description of experiment [16]: probe aInhba binding on compound microarray – biochemical, small-molecule microarray, 635/667 nm fluorescence, primary screen (AID 1148).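 Also: score merges 667nm spot fluorescence with signal-to-noise for antibody binding to printed compounds.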 To be noted: higher = more signal.
For experiment [17], the target named is Torsin-1A (Homo sapiens) (UniProt O14656). As to the kind of experiment: TOR1A wild-type binding on microarray – cell lysate, small-molecule microarray, lysate, 635/667 nm, primary screen (AID 1149). To be noted: COS7 hTOR1A-WT lysate, 635 nm fluorescence, higher = more signal.
Experiment [18] has the same target. As to the kind of experiment: torsin A mutant lysate binding on microarrays – cell lysate, small-molecule microarray, COS7 lysate, 635/667 nm fluorescence, primary screen (AID 1150).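 Also: score pools 667 nm emission and signal to noise measuring lysate protein binding.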 To be noted: COS7 hTOR1A mutant lysate, 635 nm fluorescence, higher = more signal.
The test system of experiment [19] is Sonic hedgehog protein (Shh). As to the kind of experiment: Sonic hedgehog microarray binding compounds – biochemical, small-molecule microarray, 635/667 nm fluorescence, primary screen (AID 1151).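 Also: Shh protein binding to compounds spotted on small-molecule microarray slides; score combines spot fluorescence intensity with signal-to-noise across triplicate slides.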 The settings on record: 635 nm fluorescence, higher = more signal.

The source made the active and inactive calls. Unless noted, no rule for the calls is given here.

Sequence of Fibroblast growth factor 2 (Homo sapiens) (P09038 whole entry, looked up): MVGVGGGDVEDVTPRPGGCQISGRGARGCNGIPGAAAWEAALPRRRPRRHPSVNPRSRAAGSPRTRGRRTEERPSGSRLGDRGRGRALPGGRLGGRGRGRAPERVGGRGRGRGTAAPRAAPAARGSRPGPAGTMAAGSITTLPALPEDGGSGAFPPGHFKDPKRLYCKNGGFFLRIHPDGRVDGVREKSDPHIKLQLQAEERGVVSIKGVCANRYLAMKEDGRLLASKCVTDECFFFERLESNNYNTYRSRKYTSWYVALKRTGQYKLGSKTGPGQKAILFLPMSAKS
Sequence of Torsin-1A (Homo sapiens) (O14656 whole entry, looked up): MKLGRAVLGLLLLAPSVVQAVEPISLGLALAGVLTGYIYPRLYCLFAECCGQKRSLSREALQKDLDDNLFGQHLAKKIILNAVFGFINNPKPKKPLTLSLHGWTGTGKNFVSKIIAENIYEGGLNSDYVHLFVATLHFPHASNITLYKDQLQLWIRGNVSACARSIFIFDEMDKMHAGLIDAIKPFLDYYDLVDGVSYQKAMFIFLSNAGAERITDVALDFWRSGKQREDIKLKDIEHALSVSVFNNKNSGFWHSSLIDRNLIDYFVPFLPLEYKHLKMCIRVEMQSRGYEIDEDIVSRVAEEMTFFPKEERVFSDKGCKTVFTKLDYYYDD
Sequence of Focal adhesion kinase 1 (Homo sapiens) (Q05397 whole entry, looked up): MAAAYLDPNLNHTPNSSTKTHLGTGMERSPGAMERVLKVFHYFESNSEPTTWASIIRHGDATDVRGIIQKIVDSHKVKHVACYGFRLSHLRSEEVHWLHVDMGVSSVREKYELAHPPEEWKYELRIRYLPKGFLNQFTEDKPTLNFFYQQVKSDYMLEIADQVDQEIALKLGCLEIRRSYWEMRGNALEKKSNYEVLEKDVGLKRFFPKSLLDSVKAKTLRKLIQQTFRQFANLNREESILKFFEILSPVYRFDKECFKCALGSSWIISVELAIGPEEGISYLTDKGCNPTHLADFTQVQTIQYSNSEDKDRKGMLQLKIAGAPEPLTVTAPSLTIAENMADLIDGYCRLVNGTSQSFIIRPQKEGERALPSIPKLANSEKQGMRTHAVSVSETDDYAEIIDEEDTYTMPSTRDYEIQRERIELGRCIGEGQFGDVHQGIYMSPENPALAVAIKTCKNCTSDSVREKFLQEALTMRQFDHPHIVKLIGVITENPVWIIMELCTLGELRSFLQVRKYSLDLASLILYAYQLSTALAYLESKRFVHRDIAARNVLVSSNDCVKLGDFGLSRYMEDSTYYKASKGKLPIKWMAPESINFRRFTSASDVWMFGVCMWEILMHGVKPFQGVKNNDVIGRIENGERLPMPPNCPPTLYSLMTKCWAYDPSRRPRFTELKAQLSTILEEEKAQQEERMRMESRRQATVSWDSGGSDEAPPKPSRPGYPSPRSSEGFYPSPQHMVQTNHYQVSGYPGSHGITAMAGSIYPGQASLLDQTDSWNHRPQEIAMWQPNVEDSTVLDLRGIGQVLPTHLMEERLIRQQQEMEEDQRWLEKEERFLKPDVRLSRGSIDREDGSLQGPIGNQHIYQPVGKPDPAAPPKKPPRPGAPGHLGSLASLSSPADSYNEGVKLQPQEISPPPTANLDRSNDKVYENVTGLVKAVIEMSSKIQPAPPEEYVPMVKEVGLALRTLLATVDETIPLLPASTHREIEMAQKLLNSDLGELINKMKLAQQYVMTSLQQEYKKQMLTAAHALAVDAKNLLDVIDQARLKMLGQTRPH
Sequence of Follistatin (Homo sapiens) (P19883 whole entry, looked up): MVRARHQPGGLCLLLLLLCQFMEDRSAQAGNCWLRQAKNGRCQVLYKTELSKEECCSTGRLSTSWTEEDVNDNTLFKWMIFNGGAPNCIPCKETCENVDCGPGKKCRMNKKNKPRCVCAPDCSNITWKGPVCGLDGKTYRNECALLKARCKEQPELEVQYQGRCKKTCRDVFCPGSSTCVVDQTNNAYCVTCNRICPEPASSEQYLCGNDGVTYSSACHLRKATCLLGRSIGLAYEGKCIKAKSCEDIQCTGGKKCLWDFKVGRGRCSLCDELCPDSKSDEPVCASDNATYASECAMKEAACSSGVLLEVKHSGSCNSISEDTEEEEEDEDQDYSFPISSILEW
Sequence of Luciferin 4-monooxygenase (Photinus pyralis) (P08659 whole entry, looked up): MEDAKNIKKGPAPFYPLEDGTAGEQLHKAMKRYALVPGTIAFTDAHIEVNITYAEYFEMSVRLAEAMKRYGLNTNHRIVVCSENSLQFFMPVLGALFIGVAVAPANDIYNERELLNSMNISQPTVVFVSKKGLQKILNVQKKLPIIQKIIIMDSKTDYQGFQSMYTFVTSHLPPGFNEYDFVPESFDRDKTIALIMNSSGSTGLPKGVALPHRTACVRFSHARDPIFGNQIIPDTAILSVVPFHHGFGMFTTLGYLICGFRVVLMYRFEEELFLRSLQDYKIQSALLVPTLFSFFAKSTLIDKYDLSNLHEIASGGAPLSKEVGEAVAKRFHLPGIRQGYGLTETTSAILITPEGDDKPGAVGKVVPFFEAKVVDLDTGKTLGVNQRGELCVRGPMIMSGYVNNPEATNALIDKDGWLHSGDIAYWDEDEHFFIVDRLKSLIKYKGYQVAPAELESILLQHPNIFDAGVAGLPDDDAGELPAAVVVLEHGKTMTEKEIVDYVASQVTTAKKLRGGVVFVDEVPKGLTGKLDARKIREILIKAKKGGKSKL
Sequence of Streptavidin (Streptomyces avidinii) (P22629 whole entry, looked up): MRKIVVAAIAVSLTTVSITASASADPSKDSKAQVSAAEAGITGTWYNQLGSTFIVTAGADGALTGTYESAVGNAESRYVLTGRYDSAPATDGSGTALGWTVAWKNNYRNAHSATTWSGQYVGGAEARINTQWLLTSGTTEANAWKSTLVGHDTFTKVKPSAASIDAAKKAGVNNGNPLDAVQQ

On to `[N-]=[N+]=Nc1ccccc1C[C@]1(C(=O)NCCN2CCOCC2)N=C(c2ccc(OCCCO)cc2)O[C@H]1c1ccccc1`, for which the composite z-score in experiment [1] worked out at 1.34; in [2] it was 1.27; in experiment [3], 0.903; in [4], 0.952; in experiment [5], 1.29; in experiment [6], 0.877. The composite z-score with Lefty1 is -0.246; in experiment [8], 0.309; in [10], 0.577; in experiment [15] it was -0.186; in experiment [16] it was 0.101; with Torsin-1A (Homo sapiens) [17], 0.729. The composite z-score with Torsin-1A (Homo sapiens) [18] amounted to 0.749; in experiment [19] it was 0.109. Besides, the z-score is 0.273 in experiment [7]; -0.683 (inactive) in experiment [9]; -2.47 (inactive) in experiment [11]; 0.355 (inactive) in [12]; 0.4 (inactive) in [13]; -0.604 (inactive) in [14].

With `CC(C)=CCCC(C)=CC(O)C1C=CC2C(=O)N(c3ccccc3)C(=O)C2N1Nc1ccccc1` (stereo not given), the composite z-score in experiment [1] turned out to be 1.79; in experiment [2], 1.18; in experiment [3], 0.63; in experiment [4], 1.01; in experiment [5] it was 1.14; in experiment [6], 0.227. Besides, the composite z-score stood at 0.16 with Lefty1; 1.3 in experiment [8]; 0.744 in [10]; 2.04 in experiment [15]; 0.596 in experiment [16]; 0.0777 with Torsin-1A (Homo sapiens) [17]. In addition, the composite z-score worked out at 0.253 with Torsin-1A (Homo sapiens) [18] and 0.0068 in experiment [19]. For the same compound, the z-score is -0.773 in experiment [7]; 0.0145 (inactive) in experiment [9]; 0.311 (inactive) in [11]; -0.786 (inactive) in experiment [12]; 0.819 (inactive) in [13]; 1.7 (inactive) in experiment [14].

`CC(C)c1ccc(NN2C(C(O)c3ccc(N(C)C)cc3)C=CC3C(=O)N(c4ccccc4)C(=O)C32)cc1` (stereo not given): the composite z-score was 0.435 in experiment [1]; 1.24 in experiment [2]; 0.0061 in experiment [3]; 0.96 in [4]; 1.25 in experiment [5]; -0.321 in experiment [6]. The composite z-score is 0.273 in the experiment on Lefty1; 0.923 in experiment [8]; 0.125 in [10]; 1.76 in experiment [15]; 0.268 in [16]; 0.074 in the experiment with Torsin-1A (Homo sapiens) [17]. Further, the composite z-score was 0.658 in the experiment with Torsin-1A (Homo sapiens) [18] and -0.0206 in experiment [19]. Moreover, the z-score is 0.594 in [7]; -0.943 (inactive) in [9]; -1.1 (inactive) in experiment [11]; -0.666 (inactive) in experiment [12]; -0.133 (inactive) in experiment [13]; 0.856 (inactive) in experiment [14].

For the compound `CO[C@H]1O[C@H](CO)[C@@H](OC(=O)Nc2ccc(Oc3ccccc3)cc2)[C@H](OC(=O)Nc2ccccc2)[C@H]1OC(=O)Nc1ccccc1`, the composite z-score is 1.88 in [1]; 1.27 in [2]; 1.12 in [3]; 0.985 in experiment [4]; 1.07 in [5]; 1.61 in experiment [6]. The composite z-score turned out to be 0.444 in the experiment on Lefty1; 1.08 in experiment [8]; 1.07 in [10]; 0.693 in experiment [15]; 0.167 in experiment [16]; 0.546 with Torsin-1A (Homo sapiens) [17]. Moreover, the composite z-score is 0.76 with Torsin-1A (Homo sapiens) [18] and 1.86 in experiment [19]. In addition, the z-score in experiment [7] is -1.69; in experiment [9] it was -0.923 (inactive); in experiment [11], -5.1 (inactive); in experiment [12], -2.24 (inactive); in experiment [13], 0.512 (inactive); in experiment [14] it was -1.64 (inactive).

With `N#Cc1ccc(NN2C(C(O)c3ccc([N+](=O)[O-])cc3)C=CC3C(=O)N(c4ccccc4)C(=O)C32)cc1` (stereo not given), the composite z-score in experiment [1] is 0.728; in experiment [2], 1.24; in experiment [3], 0.943; in experiment [4] it was 0.619; in experiment [5], 0.717; in experiment [6], -0.0956. In addition, the composite z-score in the experiment with Lefty1 is -0.269; in experiment [8], 0.998; in [10] it was 0.72; in experiment [15], 0.323; in [16], 0.137; with Torsin-1A (Homo sapiens) [17], -0.169. Moreover, the values for the composite z-score (with Torsin-1A (Homo sapiens) [18]; in experiment [19]) were 0.303 and -0.261, respectively. Besides, the z-score in experiment [7] is -0.257; in [9], 0.843 (inactive); in [11], 0.845 (inactive); in experiment [12], -0.245 (inactive); in experiment [13], -0.525 (inactive); in experiment [14], 0.516 (inactive).

Regarding `CCCC[C@@H]1C[C@H]1[C@@H](NC(=O)c1ccc(-c2ccccc2)cc1)c1ccc(-c2ccccc2)cc1`, the composite z-score in [1] turned out to be 0.0916; in experiment [2] it was 0.481; in experiment [3], 0.504; in [4], 0.348; in [5], 1.37; in experiment [6], 0.271. Besides, the composite z-score in the experiment with Lefty1 was found to be 0.971; in experiment [8], 0.249; in [10], 0.198; in experiment [15] it was 0.305; in [16] it was 0.0111; with Torsin-1A (Homo sapiens) [17], 0.0287. The composite z-score with Torsin-1A (Homo sapiens) [18] is -0.0963; in experiment [19], 2.02. For the same compound, the z-score was 0.738 in [7]; 0.779 (inactive) in experiment [9]; -2.94 (inactive) in [11]; 0.0911 (inactive) in experiment [12]; 0.394 (inactive) in [13]; 1.7 (inactive) in experiment [14].

In the case of `CC(C)CNC(=O)[C@@]1(c2ccc([N+](=O)[O-])cc2)CC(=O)N(CC23CC4CC(CC(C4)C2)C3)[C@@H]1c1ccc(CO)cc1I`, the composite z-score was 1.33 in experiment [1]; 1.14 in [2]; 0.775 in [3]; 0.635 in experiment [4]; 1.39 in experiment [5]; 1.31 in [6]. Moreover, the composite z-score was 1.12 in the experiment on Lefty1; 0.352 in [8]; 0.777 in experiment [10]; 0.574 in experiment [15]; 0.11 in [16]; 0.283 with Torsin-1A (Homo sapiens) [17]. Besides, the composite z-score was 0.578 with Torsin-1A (Homo sapiens) [18] and 2.02 in experiment [19]. For the same compound, the z-score was 1.12 in [7]; -0.447 (inactive) in experiment [9]; -4.95 (inactive) in experiment [11]; -0.266 (inactive) in [12]; 0.145 (inactive) in experiment [13]; 1.07 (inactive) in experiment [14].
